{"source": "paper PMC5540273", "about": "(PLoS ONE, 2017);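 further: KINOMEscan kinase panel screen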", "data": [{"tested_on": "AURKB", "settings": "concentration: 1 μM, replicates: in singlicate; n = 1", "units": {"%Inh": "%"}, "values": [{"smiles": "O=C(Nc1ccc2c(c1)OCO2)NC1CCN(c2ccnc(NCc3ccc(F)cc3)n2)CC1", "note": "[GSK1379859]", "%Inh": 0}, {"smiles": "O=C(Nc1n[nH]c2cc(-c3ccccc3F)ccc12)C1CC1", "note": "[SB-733371]", "%Inh": 51}, {"smiles": "Cc1ccccc1COc1cc(-n2cnc3cc(Cl)ccc32)sc1C(N)=O", "note": "[GW813349]", "%Inh": 2}, {"smiles": "Cc1nnc(-c2ccc(C)c(-c3ccc(C(=O)O)cc3)c2)o1", "note": "[GW608005]", "%Inh": 0}, {"smiles": "COc1ccc(-c2cc3c(C)nc(N)nc3n([C@H]3CC[C@H](O)CC3)c2=O)cn1", "%Inh": 0}, {"smiles": "CCC(=O)c1c(-c2ccccc2)c2cc(Cl)ccc2c(=O)n1Cc1cc(S(C)(=O)=O)n(CC(F)F)n1", "%Inh": 11}, {"smiles": "CC(C)(C)c1ccc(C(=O)Nc2cn3cc(-c4ccccc4)ccc3n2)cc1", "%Inh": 51}, {"smiles": "Cc1c(Cn2c(C)nn3c(=O)cc(N4CCO[C@H](C)C4)nc23)cccc1C(F)(F)F", "note": "[GSK2373690]", "%Inh": 27}, {"smiles": "COc1cccc(C2=C(Nc3cccc(C(=O)O)c3)C(=O)NC2=O)c1", "note": "[SB-390770]", "%Inh": 31}, {"smiles": "COc1cc2ncn(-c3cc(OCc4ccncc4)c(C(N)=O)s3)c2cc1OC", "note": "[GSK336313]", "%Inh": 0}, {"smiles": "COc1ccc(-c2coc3ccc(-c4nnc(SCc5cccc(C#N)c5)o4)cc23)cc1", "%Inh": 12}, {"smiles": "Nc1nc(-c2ccccc2F)c(-c2ccnc3ccccc23)s1", "note": "[GW560459]", "%Inh": 5}, {"smiles": "COC(=O)c1c(-c2ccccc2)c2cc(Br)ccc2c(=O)n1Cc1ccc(NC(=O)CCC(=O)O)cc1", "%Inh": 9}]}]}
